# Measurements reported in PubChem BioAssay AID1159580 (chemical genetic matrix, 2015).
# The campaign covered roughly 5,500 compounds. About 2,000 (36%) were called active. Another 18% or so got no clear call; they are omitted. The list shows a part of the results. Unmarked numbers belong to inactive results. No stated cut-off is given here; in the data, active means normalized growth mostly below about 0.91 (no sharp cut-off); inconclusive means no clear call, values can overlap the other calls; inactive means mostly above about 0.92.
# Test: chemical genetic growth profiling, strain panel (AID 1159580);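 further: tested at 20 µM; growth read once vehicle control cultures reached saturation at 30 °C; 1 = growth at the plate median or of vehicle wells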
# Conditions: S. cerevisiae deletion strains, growth OD
smiles,measurement,setting,value
Cc1ccc(S(=O)(=O)NC(=O)Nc2ccc(Sc3ccccc3)nc2Sc2ccccc2)cc1,normalized growth,"locus YAR019C, strain CDC15, stronger effect = lower value",0.984
same,normalized growth,"locus YBL105C, strain PKC1, stronger effect = lower value",0.967
same,normalized growth,"locus YBR135W, strain CKS1, stronger effect = lower value",0.968
same,normalized growth,"locus YBR136W, strain MEC1, stronger effect = lower value",0.972
same,normalized growth,"locus YBR160W, strain CDC28, stronger effect = lower value",0.969
same,normalized growth,"locus YDL017W, strain CDC7, stronger effect = lower value",0.974
same,normalized growth,"locus YDL028C, strain MPS1, stronger effect = lower value",0.974
same,normalized growth,"locus YDL101C, strain DUN1, stronger effect = lower value",0.983
same,normalized growth,"locus YDL108W, strain KIN28, stronger effect = lower value",0.966
same,normalized growth,"locus YDL132W, strain cdc53, stronger effect = lower value",0.956
same,normalized growth,"locus YDL214C, strain PRR2, stronger effect = lower value",0.927
same,normalized growth,"locus YDR052C, strain DBF4, stronger effect = lower value",0.978
same,normalized growth,"locus YDR054C, strain cdc34, stronger effect = lower value",0.969
same,normalized growth,"locus YDR226W, strain ADK1, stronger effect = lower value",0.977
same,normalized growth,"locus YDR477W, strain SNF1, stronger effect = lower value",0.936
same,normalized growth,"locus YER123W, strain YCK3, stronger effect = lower value",0.976
same,normalized growth,"locus YER133W, strain GLC7, stronger effect = lower value",0.961
same,normalized growth,"locus YFL009W, strain cdc4, stronger effect = lower value",0.957
same,normalized growth,"locus YFL029C, strain CAK1, stronger effect = lower value",0.979
same,normalized growth,"locus YFR003C, strain YPI1, stronger effect = lower value",0.969
same,normalized growth,"locus YFR019W, strain FAB1, stronger effect = lower value",0.993
same,normalized growth,"locus YFR028C, strain CDC14, stronger effect = lower value",0.974
same,normalized growth,"locus YGR040W, strain KSS1, stronger effect = lower value",0.942
same,normalized growth,"locus YGR052W, strain FMP48, stronger effect = lower value",0.982
same,normalized growth,"locus YGR092W, strain DBF2, stronger effect = lower value",0.913
same,normalized growth,"locus YHR030C, strain SLT2, stronger effect = lower value",0.745 (active)
same,normalized growth,"locus YHR079C, strain IRE1, stronger effect = lower value",0.948
same,normalized growth,"locus YHR082C, strain KSP1, stronger effect = lower value",1.03
same,normalized growth,"locus YHR205W, strain SCH9, stronger effect = lower value",0.946
same,normalized growth,"locus YIL147C, strain SLN1, stronger effect = lower value",0.977
same,normalized growth,"locus YJL095W, strain BCK1, stronger effect = lower value",0.933
same,normalized growth,"locus YJL128C, strain PBS2, stronger effect = lower value",0.967
same,normalized growth,"locus YJL157C, strain FAR1, stronger effect = lower value",0.97
same,normalized growth,"locus YJR016C, strain ILV3, stronger effect = lower value",0.98
same,normalized growth,"locus YJR066W, strain TOR1 (second series), stronger effect = lower value",0.967
same,normalized growth,"locus YJR066W, strain TOR1, stronger effect = lower value",0.95
same,normalized growth,"locus YKL048C, strain ELM1, stronger effect = lower value",0.97
same,normalized growth,"locus YKL067W, strain YNK1, stronger effect = lower value",0.914
same,normalized growth,"locus YKL101W, strain HSL1, stronger effect = lower value",0.957
same,normalized growth,"locus YKL193C, strain SDS22, stronger effect = lower value",0.972
same,normalized growth,"locus YKL203C, strain TOR2, stronger effect = lower value",1.04
same,normalized growth,"locus YLR113W, strain HOG1, stronger effect = lower value",0.885
same,normalized growth,"locus YLR133W, strain CKI1, stronger effect = lower value",0.954
same,normalized growth,"locus YLR403W, strain SFP1, stronger effect = lower value",0.999
same,normalized growth,"locus YML070W, strain DAK1, stronger effect = lower value",0.972
same,normalized growth,"locus YMR001C, strain CDC5, stronger effect = lower value",0.971
same,normalized growth,"locus YMR205C, strain PFK2 (second series), stronger effect = lower value",0.944
same,normalized growth,"locus YMR277W, strain FCP1, stronger effect = lower value",0.965
same,normalized growth,"locus YNL006W, strain LST8, stronger effect = lower value",0.968
same,normalized growth,"locus YNL020C, strain ARK1, stronger effect = lower value",0.949
same,normalized growth,"locus YNL161W, strain CBK1, stronger effect = lower value",0.973
same,normalized growth,"locus YNL183C, strain NPR1, stronger effect = lower value",0.969
same,normalized growth,"locus YNL207W, strain RIO2, stronger effect = lower value",0.966
same,normalized growth,"locus YNL222W, strain SSU72, stronger effect = lower value",0.948
same,normalized growth,"locus YNL307C, strain MCK1 (second series), stronger effect = lower value",0.945
same,normalized growth,"locus YOL078W, strain AVO1, stronger effect = lower value",0.966
same,normalized growth,"locus YOL136C, strain PFK27, stronger effect = lower value",0.972
same,normalized growth,"locus YOR061W, strain CKA2, stronger effect = lower value",0.938
same,normalized growth,"locus YOR119C, strain RIO1, stronger effect = lower value",0.98
same,normalized growth,"locus YOR231W, strain MKK1, stronger effect = lower value",0.976
same,normalized growth,"locus YOR329C, strain SCD5, stronger effect = lower value",0.977
same,normalized growth,"locus YPL031C, strain PHO85, stronger effect = lower value",0.94
same,normalized growth,"locus YPL153C, strain RAD53, stronger effect = lower value",0.946
same,normalized growth,"locus YPL204W, strain HRR25, stronger effect = lower value",0.934
same,normalized growth,"locus YPL209C, strain IPL1, stronger effect = lower value",0.976
same,normalized growth,"locus YPL256C, strain CLN2, stronger effect = lower value",0.955
same,normalized growth,"locus YPR025C, strain CCL1, stronger effect = lower value",0.97
same,normalized growth,"locus YPR106W, strain ISR1, stronger effect = lower value",0.979
same,normalized growth,"locus YPR111W, strain DBF20, stronger effect = lower value",0.954
same,normalized growth,"strain NNK1, stronger effect = lower value",0.974
same,normalized growth,"strain TSCII, stronger effect = lower value",0.963
